We go through seven compounds from PubChem BioAssay (Tox21).

Test [1] in a line: A CellTox Green Cytotoxicity Assay to monitor cytotoxicity in HEK293 cells - 32 hour (AID 1224881). Further: nearly all actives have a fitted effect of over 40% in size. Summed up:
(§1)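 HEK293 cells premixed with CellTox Green dye were seeded at 600 cells/well and left 5 h at 37 C/5% CO2 before pin transfer of 23 nL compound in DMSO. Fluorescence from dye bound to dead-cell DNA was read during 40 h treatment.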

Test [2] can be described thus: A CellTox Green Cytotoxicity Assay to monitor cytotoxicity in HepG2 cells - 0 hour (AID 1224882). Further: nearly all actives have a fitted effect of over 35% in size. In outline: (§2)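 HepG2 cells were seeded together with the CellTox Green dye at 600 cells/well, left 5 h at 37 C/5% CO2, then given compounds in DMSO. Fluorescence from dye bound to dead-cell DNA was read repeatedly over 40 h of treatment at 37 C.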
The nature of test [3]: A CellTox Green Cytotoxicity Assay to monitor cytotoxicity in HepG2 cells - 32 hour (AID 1224883). Further: nearly all actives have a fitted effect of over 50% in size. Summed up: as §2
The nature of test [4]: A CellTox Green Cytotoxicity Assay to monitor cytotoxicity in HEK293 cells - 8 hour (AID 1224884). Further: nearly all actives have a fitted effect of over 35% in size. Summed up: as §1
Test [5] can be described thus: qHTS RealTime-Glo MT Cell Viability Assay in HepG2 cells - 16 hour (AID 1224885). Further: nearly all actives have a fitted effect of over 50% in size. Summed up: (§3)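 HepG2 cells (600/well) were dispensed with RealTime-Glo reagents, incubated 5 h at 37 °C, then treated with compounds in DMSO for up to 40 h. Nonlytic NanoLuc luminescence reflecting viable cells was read at each stated time point.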
A general note: qHTS replaces the single test concentration by a dilution series.

Test [6] in a line: qHTS RealTime-Glo MT Cell Viability Assay in HEK293 cells - 24 hour (AID 1224886). Further: top concentration of the series differs between compounds; nearly all actives have a fitted effect of over 50% in size. In outline: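 HEK293 cells seeded with NanoLuc/prosubstrate reagent, rested 5 h at 37 C, then dosed and kept at 37 C up to 40 h. Nonlytic real-time luminescence from viable cells read at 0, 8, 16, 24, 32 and 40 h.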
A short description of test [7]: qHTS RealTime-Glo MT Cell Viability Assay in HEK293 cells - 8 hour (AID 1224887). Further: top concentration of the series differs between compounds; nearly all actives have a fitted effect of over 50% in size. In outline:
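HEK293 cells mixed with RealTime-Glo reagents (NanoLuc plus cell-permeant prosubstrate) at 600 cells/well, preincubated 5 h at 37 C/5% CO2, then given 23 nL compound in DMSO. Nonlytic luminescence from viable cells was read at 0, 8, 16, 24, 32 and 40 h.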

Test [8] is described as follows: A CellTox Green Cytotoxicity Assay to monitor cytotoxicity in HEK293 cells - 16 hour (AID 1224888). Further: nearly all actives have a fitted effect of over 35% in size. Summed up: as §1
Test [9] in a line: qHTS RealTime-Glo MT Cell Viability Assay in HepG2 cells - 0 hour (AID 1224889). Further: nearly all actives have a fitted effect of over 50% in size. Further: potency means the concentration at half of the fitted maximal effect. In outline:
as §3

A short description of test [10]: A CellTox Green Cytotoxicity Assay to monitor cytotoxicity in HepG2 cells - 8 hour (AID 1224890). Further: nearly all actives have a fitted effect of over 45% in size. Summed up: as §2
A short description of test [11]: qHTS assay to identify small molecule antagonists of the estrogen receptor alpha (ER-alpha) signaling pathway using the BG1 cell line in the presence of 0.1 nM 17-beta-estradiol - cell viability counter screen (AID 1259241). Further: nearly all actives have a fitted effect of over 40% in size. Summed up:
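Viability in VM7Luc4E2 cells after 22 hr compound exposure under 0.1 nM 17beta-estradiol stimulation, by CellTiter-Fluor.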

Test [12] is described as follows: qHTS assay to identify small molecule antagonists of the androgen receptor (AR) signaling pathway using the MDA cell line in the presence of 0.5 nM R1881 - cell viability counter screen (AID 1259242). Further: nearly all actives have a fitted effect of over 45% in size. In outline: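 MDA-kb2 cells (human breast carcinoma, stably carrying MMTV-luciferase reporter) were exposed to compounds with 0.5 nM R1881 (final) for 16 hr at 37C, 0% CO2; viability then read as live-cell protease fluorescence (CellTiter-Fluor, 30 min) in the same wells.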

For test [13], the target named is Estrogen receptor (Homo sapiens) (UniProt P03372). Nature of the test: qHTS assay to identify small molecule antagonists of the estrogen receptor alpha (ER-alpha) signaling pathway using the BG1 cell line in the presence of 0.1 nM 17-beta-estradiol (AID 1259244). Further: nearly all actives have a fitted effect of over 50% in size. Summed up: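 VM7Luc4E2 cells (endogenous full-length ER-alpha, stable 4xERE-luciferase) were grown 5 days in phenol red-free medium with charcoal-stripped FBS, then exposed 22 h at 37C to compounds plus 0.1 nM (final) 17beta-estradiol; ONE-Glo luminescence read-out.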
Chain of Estrogen receptor (Homo sapiens) (P03372 whole entry, looked up): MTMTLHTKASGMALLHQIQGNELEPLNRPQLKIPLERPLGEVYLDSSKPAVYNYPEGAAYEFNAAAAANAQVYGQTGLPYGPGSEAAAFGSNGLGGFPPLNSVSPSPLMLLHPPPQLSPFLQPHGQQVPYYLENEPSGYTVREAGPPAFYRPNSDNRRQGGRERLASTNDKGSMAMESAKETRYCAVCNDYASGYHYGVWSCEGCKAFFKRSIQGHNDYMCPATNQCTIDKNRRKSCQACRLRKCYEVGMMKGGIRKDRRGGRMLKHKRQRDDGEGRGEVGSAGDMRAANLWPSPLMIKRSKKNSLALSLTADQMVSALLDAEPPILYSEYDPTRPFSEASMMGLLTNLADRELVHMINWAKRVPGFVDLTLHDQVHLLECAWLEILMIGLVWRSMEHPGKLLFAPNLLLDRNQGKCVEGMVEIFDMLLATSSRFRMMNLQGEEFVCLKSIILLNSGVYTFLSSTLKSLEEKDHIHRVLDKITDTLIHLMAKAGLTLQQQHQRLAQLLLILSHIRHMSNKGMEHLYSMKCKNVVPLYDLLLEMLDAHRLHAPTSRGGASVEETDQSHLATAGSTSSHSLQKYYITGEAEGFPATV

The nature of test [14]: qHTS assay to identify small molecule phospholipidosis (PLD) inducers (AID 1259344; active means well fitted curve in the direction sought with a large enough effect; an effect the other way counts as inactive or inconclusive). In outline: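 HepG2 cells, 900/well, treated with compound plus LipidTOX Red for 24 h at 37 C; amiodarone positive and DMSO negative controls. Fixed with paraformaldehyde/Hoechst, then high-content imaging scored LipidTOX pit count and integrated intensity per well and per cell.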
Test [15] can be described thus: qHTS assay to identify small molecule HDAC inhibitors (AID 1259364). Further: top concentration of the series differs between compounds; nearly all actives have a fitted effect of over 45% in size. In outline: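 Wild-type HCT-116 cells were plated overnight, exposed to compounds for 2 h at 37 °C, then given HDAC-Glo class I/II luminogenic reagent for 30 min at room temperature before luminescence was read.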
A short description of test [16]: qHTS assay to identify small molecule HDAC inhibitors - cell viability counter screen (AID 1259365). In outline:
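Cytotoxicity was gauged in wild-type HCT-116 cells after a brief 2hr treatment with DMSO-dissolved compounds at 37C and 5% CO2, using CellTiter-Glo luminescence developed for 30min at room temperature.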

Test [17] can be described thus: qHTS assay to identify small molecule agonists of the sonic hedgehog signaling (Shh) pathway - cell viability counter screen (AID 1259366). Further: nearly all actives have a fitted effect of over 50% in size. In outline:
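Stable Gli1-Luc NIH/3T3 clone, 2,000 cells/well. Compound exposure 24hr at 37C. Read-out: CellTiter-Fluor fluorescence.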

The nature of test [18]: qHTS assay to identify small molecule antagonists of the sonic hedgehog signaling (Shh) pathway - cell viability counter screen (AID 1259367). Further: nearly all actives have a fitted effect of over 55% in size. Summed up:
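NIH/3T3-derived Gli1-Luc reporter cells, 2,000/well, plated 4 hr before compound addition, then stimulated with conditioned medium for 24 hr at 37C. Viability measured in the same wells by CellTiter-Fluor fluorescence, reagent added at 23 hr for 1 hr.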

The nature of test [19]: qHTS assay to identify small molecule agonists of the sonic hedgehog signaling (Shh) pathway (AID 1259368; calls by dose curve; further: series mostly up to about 92 µM; nearly all actives have a fitted effect of over 15% in size). Summed up:
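NIH/3T3-derived 3T3Gli1-Luc cells carrying a stably integrated Gli1 response element–firefly luciferase reporter were plated, left 4 hr at 37 C, then given compounds in DMSO for 24 hr. Luminescence was read 30 min after adding luciferase reagent.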

Structures are written as SMILES. “And” between values parts separate entries of the source, which are not always exact repeats. Equal values may be shown once. Records with an inconclusive call do not appear. The source made the active and inactive calls. Unless noted, the call rests on the fitted dose curve; in most records, active means well fitted curve in the direction sought with a large enough effect in the repeat runs; inconclusive means weak or mixed curves; inactive means no such curve, though single readings can be large; an effect the other way counts as inactive or inconclusive.

`C[C@]12C=CC(=O)C=C1CC[C@@H]1[C@@H]2[C@@H](O)C[C@@]2(C)[C@H]1CC[C@]2(O)C(=O)CO`: the Potency result in test [1], in test [2], in test [3], in [4], in test [5] and in [6] was “inactive” in each case. Also, the Potency result in test [7], in [8], in [10], in test [11], in test [12] and in test [13] was “inactive” in each case. Further, the Potency entry in test [15], in test [17] and in [18] was “inactive” each time. Moreover, the Potency in test [9] is 21.6 µM (active) and 19.5 µM (active). Also, the compound was called inactive in test [14], in test [16] and in test [19].

`Cc1noc(NS(=O)(=O)c2ccc(N)cc2)c1C`: the Potency result in test [1], in test [2], in test [3], in [4], in test [5] and in [6] was “inactive” throughout. For the same compound, the Potency result in test [7], in test [8], in test [10], in test [11], in test [13] and in test [15] was “inactive” throughout. Moreover, the Potency entry in test [17] and in test [18] was “inactive” throughout. Further, the outcome in test [14], in [16] and in test [19] was inactive.

With `O=C(O)c1cccc([N+](=O)[O-])c1`, the Potency entry in test [1], in test [2], in test [3], in [4], in test [5] and in test [6] was “inactive” in each case. For the same compound, the Potency entry in [7], in [8], in test [10], in test [11], in test [12] and in test [15] was “inactive” in each case. Also, the Potency result in [17] and in [18] was “inactive” in each case. The outcome in test [16] and in [19] was inactive.

As for `CC(O)CO` (centres undefined), the Potency entry in test [1], in test [2], in test [3], in test [4], in [6] and in test [7] was “inactive” throughout. The Potency result in test [8], in test [9], in test [10], in [11], in test [12] and in [13] was “inactive” each time. Besides, the Potency entry in test [15], in test [17] and in test [18] was “inactive” each time. Moreover, the compound was classed as inactive in test [14], in test [16] and in [19].

`OC(Cn1cncn1)(Cn1cncn1)c1ccc(F)cc1F`: the Potency result in [1], in [2], in test [3], in test [4], in [5] and in test [6] was “inactive” throughout. The Potency result in [7], in test [8], in test [10], in [11], in test [13] and in [15] was “inactive” each time. The Potency entry in [17] and in test [18] was “inactive” throughout. The compound was called inactive in test [14], in test [16] and in test [19].

As for `NC(=O)c1ccccc1O`, the Potency result in test [1], in [2], in test [3], in test [4], in test [5] and in test [6] was “inactive” in each case. For the same compound, the Potency result in test [7], in [8], in [10], in test [11], in test [12] and in [13] was “inactive” throughout. The Potency result in test [15], in test [17] and in test [18] was “inactive” each time. The result in test [14], in test [16] and in test [19] was inactive.

In the case of `CC(=O)Nc1nnc(S(N)(=O)=O)s1`, the Potency result in [1], in test [2], in [3], in test [4], in [5] and in test [6] was “inactive” in each case. In addition, the Potency result in test [7], in test [8], in test [9], in [10], in test [11] and in test [12] was “inactive” in each case. Besides, the Potency entry in test [13], in [15], in test [17] and in [18] was “inactive” throughout. For the same compound, the call in test [14], in [16] and in test [19] was inactive.
